Experiment [1] can be described thus: Wnt pathway potentiators raising nuclear beta-catenin – imaging, WNT3A-conditioned medium, mouse C2C12, NPC library, primary screen (AID 1117326; in the data active = nuclear beta-catenin stimulation mostly above about 4.2%, no sharp cut-off; inactive = mostly below about 10%). As to conditions: stronger effect = higher value.
The nature of experiment [2]: stimulators of insulin release from INS-1E, primary screen, cell-based, 5 mM glucose, NPC library (AID 1117329;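 active = compound raises insulin release from rat beta cells at 5 mM glucose, no numeric limit stated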). As to conditions: rat INS-1E insulin secretion, at 10 µM, stronger effect = higher value.
Experiment [3] is described as follows: growth inhibition of GSK3B-pretreated HCT116 cells – cell-based, CellTiter-Glo, 0.2 to 20 µM (AID 1117336;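 active = compounds lowering colon cancer cell viability after pretreatment blocking the GSK3B kinase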). As to conditions: HCT116 viability after GSK3B inhibitor, at 20 µM, stronger effect = higher value. On the technique in general: In ATP-based viability assays light output follows the ATP content of the culture.
The nature of experiment [4]: inhibition of endothelial tube formation, primary screen, imaging, VEGF stimulated, CD31 staining, tube area, NPC library (AID 1117340;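 active = compound that reduces growth-factor-driven endothelial tube area in a mixed cell culture, no cutoff stated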). As to conditions: VEGF-stimulated ADSC/ECFC co-culture, at 10 µM, stronger effect = higher value.
A short description of experiment [5]: GLP1 release stimulators, primary, NCI-H716, NPC library (AID 1117341;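 active = compound raises GLP1 secretion from the human gut endocrine cells, with no numeric limit stated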). The conditions noted are these: NCI-H716 cells, at 10 µM, stronger effect = higher value.
Experiment [6] can be described thus: HCT116 colon cancer cell growth inhibition, primary screen, CellTiter-Glo luminescence, NPC library (AID 1117342;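 active = compounds that lower survival of HCT116 colon cancer cells in the luminescence readout, no numeric limit stated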). As to conditions: at 20 µM (top of the series).
The nature of experiment [7]: reduced SW480 viability measured with CellTiter-Glo, NPC library, primary (AID 1117343;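 active = compounds that lower viability of the colon cancer cells in the luminescence readout, with no numeric limit stated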). As to conditions: CellTiter-Glo luminescence; at 20 µM (top of the series).
Experiment [8] is described as follows: NPC library primary testing for decreased DLD-1 cell viability via CellTiter-Glo (AID 1117346;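 active = compounds that lower survival of DLD-1 colon cancer cells in the luminescence readout, no cutoff given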). As to conditions: DLD-1 viability, CellTiter-Glo luminescence; at 20 µM (top of the series).
In experiment [9] the target is 6-phosphogluconate dehydrogenase, decarboxylating (Homo sapiens) (UniProt P52209). The experiment is described as follows: inhibition of human phosphogluconate dehydrogenase – biochemical, recombinant enzyme, NADPH absorbance, primary screen (AID 1159550;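 active = at least 20% inhibition of 6-phosphogluconate dehydrogenase activity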). The conditions noted are these: recombinant 6PGD, NADPH absorbance 341 nm; at 10 µM; stronger effect = higher value.
Experiment [10] can be described thus: EMT-state selective cytotoxicity in co-culture – imaging, PC-3E GFP, TEM4-18 mCherry, primary screen (AID 1345086;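 active = compounds killing one labelled cell type while sparing the other, by normalised counts and ratio limits, not self-fluorescent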;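 for all read-outs here: cells exposed to compound for 72 h before imaging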;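 for red/green cell ratio (normalised): normalised mesenchymal count divided by normalised epithelial count so high means epithelial killing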). As to conditions: PC-3E GFP / TEM4-18 mCherry co-culture, imaging cell counts, at 1 µM; for red/green cell ratio (normalised): actives lie on both sides.
Experiment [11] can be described thus: viability loss with induced miR-34 in A549 – imaging, A549 dox-inducible miR-34, nuclei and caspase counts, primary screen (AID 1347080;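 active = compounds whose cell count with miR-34 switched on is under 0.7 times the count with it off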). As to conditions: A549 miR-34 inducible, Hoechst nuclei count, 48 h.
The nature of experiment [12]: MELAS cybrid and Rieske KO viability enhancers – cell-based, MELAS cybrids, Rieske KO mouse fibroblasts, CellTiter-Glo, primary screen (AID 1508586;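 active = mean z-score across replicates of 1.96 or higher in either the MELAS or the Rieske mutant cell line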;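 note: z relative to plate mean and SD of compound and empty wells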). As to conditions: low glucose.
Experiment [13] deals with NAD(+) hydrolase SARM1 (Homo sapiens) (UniProt Q6SZW1). Kind of experiment: blocking NAD cleavage by SARM1 SAM-TIR – cell lysate, NAD-Glo luminescence (AID 1508614;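 active = compound whose remaining NAD level is above about 45 nM, limit read from the data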;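 note: higher remaining NAD means stronger inhibition of SARM1 NADase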). As to conditions: SAM-TIR HEK293T lysate NADase, at 1 µM, stronger effect = higher value.
A short description of experiment [14]: galactose survival enhancers in mitochondrial complex I cybrids – cell-based, galactose medium, ATP luminescence, primary screen (AID 1645843).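 Note: positive z means more ATP and so rescue of galactose-driven cybrid death.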 As to conditions: complex I mutant cybrid cells, 72 h, stronger effect = higher value.
For experiment [15], the system named is Aerobactin synthetase IucA (Klebsiella pneumoniae hvKP1). The experiment is described as follows: IucA enzyme inhibition, primary screen, biochemical, Spectrum library (AID 1346200; call rule not given here;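 note: 100% = wells without compound and 0% = wells lacking enzyme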). The conditions noted are these: malachite green pyrophosphate, A620, at 8 µM, stronger effect = lower value.
In experiment [16] the target is Mitogen-activated protein kinase 7 (Homo sapiens) (UniProt Q13164). The experiment is described as follows: Gal4-ERK5 driven luciferase induction – cell-based, HTS, primary screen (AID 1508626;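 active = luciferase signal above three times the same-plate solvent-only control wells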;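 note: luciferase driven by Gal4-ERK5 fusion binding five Gal4 sites before minimal TATA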). The conditions noted are these: HeLa Gal4-ERK5 transactivation, 18 h, at 5 µM, stronger effect = higher value.
The nature of experiment [17]: yeast 75Q aggregation reduction – 75Q-TubU reporter (AID 1593). As to conditions: Yeast 75Q polyglutamine aggregation reporter.
Experiment [18] in a line: blockers of cytochrome c efflux from mitochondria – biochemical, purified mitochondria (AID 1603).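 Note: mouse liver mitochondria challenged with calcium chloride; signal normalized to the plate average as 100%.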 The conditions noted are these: stronger effect = lower value.
Experiment [19] can be described thus: polyglutamine aggregate formation blockers (AID 1604). As to conditions: polyglutamine-induced protein aggregation inhibition assay; stronger effect = higher value; tested at 2.5 µM.
[20] abbreviates: measured here: epithelial PC-3E GFP cell survival.
The mark [21] stands for this setting: measured here: mesenchymal TEM4-18 mCherry cell survival.
The mark [22] stands for this setting: MELAS cybrid survival, CellTiter-Glo 48 h, stronger effect = higher value.
Setting [23] is: Rieske KO mouse fibroblast survival, CellTiter-Glo 72 h.

Broadly, the inhibition is the drop in the measured response relative to a control, in per cent.

Each structure is given as a SMILES string. Values joined by “and” are separate entries in the source; they are usually repeats but may differ in a detail not shown here. Equal entries are not always repeated. Some structures have more than one record in an assay (separate samples or runs), and their calls can disagree. Active and inactive are the calls of the source.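 Rule for the calls, unless noted: active = z-score of at least 1.8 in each of two replicates, scored against plate mean and spread of sample wells; inactive = the rest.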

Chain of NAD(+) hydrolase SARM1 (Homo sapiens) (Q6SZW1 whole entry, looked up): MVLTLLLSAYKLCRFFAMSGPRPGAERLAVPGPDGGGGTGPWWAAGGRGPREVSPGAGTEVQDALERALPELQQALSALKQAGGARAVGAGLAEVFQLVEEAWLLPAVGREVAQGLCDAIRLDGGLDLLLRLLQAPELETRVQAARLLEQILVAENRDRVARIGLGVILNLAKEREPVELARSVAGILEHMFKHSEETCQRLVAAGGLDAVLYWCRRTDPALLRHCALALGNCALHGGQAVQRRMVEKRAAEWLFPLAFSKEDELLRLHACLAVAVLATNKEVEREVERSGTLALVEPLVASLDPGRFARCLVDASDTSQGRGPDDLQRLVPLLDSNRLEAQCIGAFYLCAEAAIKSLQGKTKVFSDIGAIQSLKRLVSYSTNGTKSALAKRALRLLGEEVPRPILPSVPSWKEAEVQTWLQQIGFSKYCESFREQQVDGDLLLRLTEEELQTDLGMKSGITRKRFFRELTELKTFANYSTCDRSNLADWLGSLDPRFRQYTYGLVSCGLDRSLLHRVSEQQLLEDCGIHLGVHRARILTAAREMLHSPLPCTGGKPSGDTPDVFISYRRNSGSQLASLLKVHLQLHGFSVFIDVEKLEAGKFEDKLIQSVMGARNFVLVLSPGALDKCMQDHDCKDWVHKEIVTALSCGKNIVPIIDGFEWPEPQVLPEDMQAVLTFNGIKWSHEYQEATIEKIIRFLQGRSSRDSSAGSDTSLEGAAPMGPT
Chain of 6-phosphogluconate dehydrogenase, decarboxylating (Homo sapiens) (P52209 whole entry, looked up): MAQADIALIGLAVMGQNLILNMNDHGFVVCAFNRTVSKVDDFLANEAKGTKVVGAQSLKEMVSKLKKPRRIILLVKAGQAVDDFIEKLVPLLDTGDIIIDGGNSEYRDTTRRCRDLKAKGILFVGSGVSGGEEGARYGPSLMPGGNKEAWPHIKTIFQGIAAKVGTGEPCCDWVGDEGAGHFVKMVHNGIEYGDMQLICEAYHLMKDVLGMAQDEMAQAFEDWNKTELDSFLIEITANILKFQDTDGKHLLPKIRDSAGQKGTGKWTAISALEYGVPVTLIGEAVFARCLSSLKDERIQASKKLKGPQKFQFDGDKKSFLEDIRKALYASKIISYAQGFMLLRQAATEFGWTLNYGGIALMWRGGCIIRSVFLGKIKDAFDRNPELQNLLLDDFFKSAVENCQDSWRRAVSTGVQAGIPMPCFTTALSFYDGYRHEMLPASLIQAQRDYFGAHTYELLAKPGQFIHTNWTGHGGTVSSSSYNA
Chain of Mitogen-activated protein kinase 7 (Homo sapiens) (Q13164 whole entry, looked up, the tested form may be a part): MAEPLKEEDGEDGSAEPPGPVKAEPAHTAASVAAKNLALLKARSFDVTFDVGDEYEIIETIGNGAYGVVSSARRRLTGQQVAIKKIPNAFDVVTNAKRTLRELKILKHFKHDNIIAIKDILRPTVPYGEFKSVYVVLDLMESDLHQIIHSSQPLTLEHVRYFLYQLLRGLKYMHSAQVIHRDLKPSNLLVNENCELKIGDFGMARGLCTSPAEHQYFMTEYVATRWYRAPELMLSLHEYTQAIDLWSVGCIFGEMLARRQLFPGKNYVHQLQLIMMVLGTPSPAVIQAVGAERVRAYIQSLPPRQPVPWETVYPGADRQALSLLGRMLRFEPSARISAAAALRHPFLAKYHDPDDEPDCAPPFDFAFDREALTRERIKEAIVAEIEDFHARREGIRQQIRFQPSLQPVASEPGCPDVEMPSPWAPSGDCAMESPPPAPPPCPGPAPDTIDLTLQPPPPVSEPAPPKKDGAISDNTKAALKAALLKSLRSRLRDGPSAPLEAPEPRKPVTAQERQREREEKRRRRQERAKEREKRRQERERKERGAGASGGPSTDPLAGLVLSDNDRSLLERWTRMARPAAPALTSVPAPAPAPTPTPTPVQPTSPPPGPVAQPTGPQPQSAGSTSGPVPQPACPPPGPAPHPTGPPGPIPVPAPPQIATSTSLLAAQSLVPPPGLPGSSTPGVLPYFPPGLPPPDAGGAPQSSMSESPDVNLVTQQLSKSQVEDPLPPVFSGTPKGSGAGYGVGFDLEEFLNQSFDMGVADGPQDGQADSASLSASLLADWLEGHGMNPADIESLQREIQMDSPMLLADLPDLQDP

For the compound `O=C(O)c1nn(Cc2ccc(Cl)cc2Cl)c2ccccc12`, the nuclear beta-catenin stimulation is 1.4% (inactive) in [1] (at 10 µM) and 4.8% in [1] (stimulation, at 2 µM). The insulin secretion stimulation in experiment [2] is 4.2% (inactive). Besides, in experiment [3], the viability decrease is 31.1% (inactive). The tube area decrease in experiment [4] was -29.5% (inactive). Also, the GLP1 secretion stimulation in [5] was 4.9% (inactive). For the same compound, the inhibition of viability in experiment [6] is 19.6% (inactive). Moreover, the viability decrease (inhibition) is 24.5% (inactive) in experiment [7] and 3.6% (inactive) in [8]. Besides, in [9], the inhibition is 4.63% (inactive). The red/green cell ratio (normalised) in [10] was 0.98 (inactive). The normalised cell number in experiment [10] (setting [20]) was 0.85; in [10] (setting [21]) it was 0.83. Besides, the fold change in [11] (stronger effect = lower value) was 1.1 (inactive) and 0.951 (inactive) and 0.966 (inactive); in [11] (measured here: relative caspase fold change +Dox/-Dox) it was 0.953 and 0.659 and 0.627. The cell count in [11] (measured here: total cells with miR-34 induction, stronger effect = lower value) was 10200 and 7460 and 7860; in experiment [11] (measured here: total cells without miR-34 induction), 9270 and 7840 and 8130. Further, the z-score in experiment [12] (setting [22]) is -0.0995 (inactive); in experiment [12] (setting [23]), -0.0829; in experiment [14], 2.35 (active) and 0.985 (inactive). For the same compound, the remaining NAD in experiment [13] was 10 nM (inactive).
Take `O=c1[nH]c2ccccc2n1CCCN1CCC(n2c(=O)[nH]c3cc(Cl)ccc32)CC1`: the nuclear beta-catenin stimulation was 3.1% (inactive) in experiment [1] (at 10 µM) and 0.9% in experiment [1] (stimulation, at 2 µM). In experiment [2], the insulin secretion stimulation is 41.9% (active). For the same compound, the viability decrease in experiment [3] is -17.1% (inactive). Also, in [4], the tube area decrease is 12.9% (inactive). The GLP1 secretion stimulation in experiment [5] was 6.8% (inactive). The inhibition of viability in experiment [6] is 13.1% (inactive). For the same compound, the results for the viability decrease (inhibition) in experiment [7] and in experiment [8] were 13.8% (inactive) and 15.8% (inactive), respectively. For the same compound, in experiment [9], the inhibition is 2.55% (inactive). Further, in [10], the red/green cell ratio (normalised) was 1.2 (inactive). Moreover, the values for the normalised cell number in experiment [10] (setting [20]) and in experiment [10] (setting [21]) were 0.91 and 1.1, respectively. For the same compound, the activity remaining in experiment [15] is 117% (inactive). For the same compound, the z-score is -0.488 (inactive) and -0.032 (inactive) and 1.25 (inactive) in experiment [12] (setting [22]); 0.597 and -0.334 and 1.01 in experiment [12] (setting [23]); -0.92 (inactive) and -0.455 (inactive) and -0.075 (inactive) in experiment [14]. For the same compound, the remaining NAD in experiment [13] was 10 nM (inactive). The luciferase signal in experiment [16] was 44 AU (inactive).
On to `O=c1[nH]c2ccccc2n1C1CCN(CCCC(c2ccc(F)cc2)c2ccc(F)cc2)CC1`, for which the score in experiment [17] was 1.1. In addition, the cytochrome c release ratio in [18] is 1.41. Besides, the inhibition of aggregation in experiment [19] was found to be 38.1%. Also, the nuclear beta-catenin stimulation in experiment [1] (at 10 µM) was 7.8% (inactive); in experiment [1] (stimulation, at 2 µM), 0.2%. For the same compound, the insulin secretion stimulation in experiment [2] was 0.4% (inactive). Also, in experiment [3], the viability decrease was 98.9% (active). The tube area decrease in experiment [4] was 108% (active). Also, in [5], the GLP1 secretion stimulation is -4.5% (inactive). Also, the inhibition of viability in experiment [6] was 99.6% (active). Also, the results for the viability decrease (inhibition) in experiment [7] and in experiment [8] were 102% (active) and 99.3% (active), respectively. Further, the inhibition in [9] was 13.7% (inactive). For the same compound, in [10], the red/green cell ratio (normalised) is 0.96 (inactive). The normalised cell number in [10] (setting [20]) was 1.24; in [10] (setting [21]) it was 1.19. For the same compound, the activity remaining in experiment [15] was 128% (inactive). Also, the z-score in experiment [12] (setting [22]) is 0.83 (inactive) and 0.29 (inactive); in experiment [12] (setting [23]), 0.702 and -0.0813; in experiment [14], -1.29 (inactive) and -1.18 (inactive) and -2 (inactive). Further, in experiment [13], the remaining NAD was 10 nM (inactive). In addition, in experiment [16], the luciferase signal was 68 AU (inactive).
In experiment [17], `Clc1ccc(COC(Cn2ccnc2)c2ccc(Cl)cc2Cl)cc1` (centres undefined) had a score of 0.26. For the same compound, the cytochrome c release ratio in experiment [18] amounted to 0.38. In addition, the inhibition of aggregation in experiment [19] came to 43.9%. In addition, the nuclear beta-catenin stimulation in [1] (at 10 µM) was 3.6% (inactive); in experiment [1] (stimulation, at 2 µM) it was 4.8%. Moreover, in [2], the insulin secretion stimulation is 2.8% (inactive). Further, the viability decrease in experiment [3] was 101% (active). Besides, the tube area decrease in [4] is 108% (active). For the same compound, the GLP1 secretion stimulation in experiment [5] is 23.9% (active). The inhibition of viability in [6] was 102% (active). Besides, the viability decrease (inhibition) in experiment [7] was 123% (active); in experiment [8], 103% (active). The inhibition in [9] was -10.8% (inactive). The red/green cell ratio (normalised) in experiment [10] was 1.13 (inactive). Also, the results for the normalised cell number in experiment [10] (setting [20]) and in experiment [10] (setting [21]) were 0.92 and 1.04, respectively. Further, in [15], the activity remaining is 123% (inactive). In addition, the z-score is -0.276 (inactive) and 1.78 (inactive) in experiment [12] (setting [22]); 0.45 and 0.962 in [12] (setting [23]); -1.53 (inactive) in experiment [14]. For the same compound, the remaining NAD in [13] was 10 nM (inactive). In addition, the luciferase signal in experiment [16] was 60 AU (inactive).

The values above are taken from PubChem BioAssay.
